Assay results as given in PubChem BioAssay (EPA / NIEHS).
Inconclusive results are not listed. Some structures have more than one record in an assay (separate samples or runs), and their calls can disagree. Calls of active or inactive are those of the source. The calls were made as follows, unless noted: active = hit-call score of the fitted dose curve at least 0.9, where 1 is the maximum; inactive = score below 0.9.

What was measured:
[1] = target: Steroid hormone receptor ERR1 (Homo sapiens) (UniProt P11474); test: ATG_ERRa_TRANS: Attagene TRANS-FACTORIAL HepG2 Assay for human Estrogen-Related Receptor alpha (ERRa) (AID 2282971; active = hit-call score of the fitted dose curve at least 0.9, where 1 is the maximum); conditions: HepG2 Attagene TRANS reporter, ERRa transactivation
Procedure, shortened: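 HepG2 cells transiently transfected with GAL4-UAS reporter units and chimeric NR-Gal4 constructs; after 24 hour compound incubation, reporter mRNA quantified by RT-PCR, fluorescent labelling and capillary electrophoresis, gain of signal versus DMSO.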

[2] = target: X-box-binding protein 1 (Homo sapiens) (UniProt P17861); test: ATG_Xbp1_CIS: Attagene CIS-FACTORIAL HepG2 Assay for human X-box Binding Protein 1 (XBP1) (AID 2282972); conditions: HepG2 XBP1 cis-element reporter, Attagene multiplex; actives raise or lower the signal
Procedure, shortened: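 After a 24-hour chemical exposure of HepG2 cells carrying cis-regulated reporters, reporter mRNA levels are assessed. Quantification uses RT-PCR, 6-FAM labelling and capillary electrophoresis. Gain- or loss-of-signal is fitted against DMSO.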

[3] = ATG_M_19_TRANS: Attagene TRANS-FACTORIAL HepG2 Assay for M19 Transcription Factor (Internal Marker) (AID 2282974; active = hit-call score of the fitted dose curve at least 0.9, where 1 is the maximum); conditions: HepG2 Attagene TRANS-FACTORIAL M19 internal marker reporter
Procedure, shortened: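 24 h chemical exposure of transiently transfected HepG2 (MRTU library). RNA → oligo(dT) RT → PCR → 6-FAM labelling → HpaI cut → CE fluorescence. Positive-direction fit vs DMSO baseline; background internal-marker readout.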

[4] = ATG_GAL4_TRANS: Attagene TRANS-FACTORIAL HepG2 Assay for GAL4 (Internal Marker) (AID 2282976; active = hit-call score of the fitted dose curve at least 0.9, where 1 is the maximum); conditions: HepG2 Attagene TRANS GAL4 internal marker reporter
Procedure, shortened: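 Background-control readout: GAL4-UAS reporter transcript in transiently transfected HepG2 cells after 24 h compound exposure. Measured by RT-PCR, 6-FAM primer extension, HpaI digest and capillary electrophoresis; gain-of-signal fit versus DMSO.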

[5] = target: Glucocorticoid receptor (Homo sapiens) (UniProt P04150); test: ATG_GR_TRANS: Attagene TRANS-FACTORIAL HepG2 Assay for human Glucocorticoid Receptor (GR) (AID 2282978; active = hit-call score of the fitted dose curve at least 0.9, where 1 is the maximum;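 also: activators score as hits since higher reporter transcript over DMSO is fitted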); conditions: HepG2 Attagene TRANS GR reporter, mRNA transcription
Sequence of Glucocorticoid receptor (Homo sapiens) (P04150 whole entry, looked up, the tested form may be a part): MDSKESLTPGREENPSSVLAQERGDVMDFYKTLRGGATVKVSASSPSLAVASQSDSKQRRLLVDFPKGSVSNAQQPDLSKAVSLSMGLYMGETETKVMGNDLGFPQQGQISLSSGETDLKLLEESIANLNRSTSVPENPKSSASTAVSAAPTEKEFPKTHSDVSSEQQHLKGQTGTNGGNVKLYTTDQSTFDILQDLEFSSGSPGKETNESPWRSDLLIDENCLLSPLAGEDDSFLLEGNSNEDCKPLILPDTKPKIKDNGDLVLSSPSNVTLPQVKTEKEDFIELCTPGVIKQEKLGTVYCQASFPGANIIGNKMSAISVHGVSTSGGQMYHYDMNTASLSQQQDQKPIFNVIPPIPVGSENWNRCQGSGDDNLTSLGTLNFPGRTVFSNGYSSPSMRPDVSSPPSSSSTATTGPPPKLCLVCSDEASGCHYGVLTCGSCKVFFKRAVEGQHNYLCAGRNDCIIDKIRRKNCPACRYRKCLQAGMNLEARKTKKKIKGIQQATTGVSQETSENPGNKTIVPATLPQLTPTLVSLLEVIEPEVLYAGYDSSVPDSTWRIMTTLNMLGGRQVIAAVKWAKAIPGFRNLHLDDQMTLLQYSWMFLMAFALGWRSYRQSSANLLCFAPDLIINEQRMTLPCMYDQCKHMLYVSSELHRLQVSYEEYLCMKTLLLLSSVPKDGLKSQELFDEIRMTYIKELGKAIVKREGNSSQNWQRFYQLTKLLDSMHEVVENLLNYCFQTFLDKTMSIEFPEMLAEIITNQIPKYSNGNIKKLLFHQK
Procedure, shortened: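 Transient MRTU transfection of HepG2 (GAL4-UAS reporters, exogenous NR-GAL4 chimeras), 24 h dosing. Readout: reporter transcript via RT-PCR + capillary electrophoresis fluorescence. Positive direction vs DMSO baseline.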

[6] = target: Oxysterols receptor LXR-alpha (Homo sapiens) (UniProt Q13133); test: ATG_LXRa_TRANS: Attagene TRANS-FACTORIAL HepG2 Assay for human Liver X Receptor alpha (LXRa) (AID 2282980; active = hit-call score of the fitted dose curve at least 0.9, where 1 is the maximum); conditions: HepG2 Attagene TRANS reporter, LXRa transactivation
Sequence of Oxysterols receptor LXR-alpha (Homo sapiens) (Q13133 whole entry, looked up, the tested form may be a part): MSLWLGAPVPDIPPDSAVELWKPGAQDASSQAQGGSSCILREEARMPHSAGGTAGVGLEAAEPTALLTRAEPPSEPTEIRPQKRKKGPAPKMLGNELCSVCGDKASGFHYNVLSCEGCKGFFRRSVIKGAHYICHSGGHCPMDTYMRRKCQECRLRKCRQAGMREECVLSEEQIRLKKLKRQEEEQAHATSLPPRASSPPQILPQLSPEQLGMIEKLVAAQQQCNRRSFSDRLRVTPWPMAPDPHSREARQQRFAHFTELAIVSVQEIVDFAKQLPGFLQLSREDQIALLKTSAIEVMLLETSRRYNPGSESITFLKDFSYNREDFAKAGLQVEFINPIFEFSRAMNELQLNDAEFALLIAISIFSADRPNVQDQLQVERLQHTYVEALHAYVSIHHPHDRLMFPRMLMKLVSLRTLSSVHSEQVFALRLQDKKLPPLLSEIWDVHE
Procedure, shortened: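 HepG2 cells transiently transfected with GAL4-UAS reporter units for chimeric NR-Gal4 proteins, exposed to chemicals for 24 h. Reporter mRNA quantified by RT-PCR and capillary electrophoresis; gain of signal fitted relative to DMSO.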

[7] = target: Oxysterols receptor LXR-beta (Homo sapiens) (UniProt P55055); test: ATG_LXRb_TRANS: Attagene TRANS-FACTORIAL HepG2 Assay for human Liver X Receptor beta (LXRb) (AID 2282981; active = hit-call score of the fitted dose curve at least 0.9, where 1 is the maximum); conditions: HepG2 Attagene TRANS GAL4-LXRb reporter, mRNA
Sequence of Oxysterols receptor LXR-beta (Homo sapiens) (P55055 whole entry, looked up, the tested form may be a part): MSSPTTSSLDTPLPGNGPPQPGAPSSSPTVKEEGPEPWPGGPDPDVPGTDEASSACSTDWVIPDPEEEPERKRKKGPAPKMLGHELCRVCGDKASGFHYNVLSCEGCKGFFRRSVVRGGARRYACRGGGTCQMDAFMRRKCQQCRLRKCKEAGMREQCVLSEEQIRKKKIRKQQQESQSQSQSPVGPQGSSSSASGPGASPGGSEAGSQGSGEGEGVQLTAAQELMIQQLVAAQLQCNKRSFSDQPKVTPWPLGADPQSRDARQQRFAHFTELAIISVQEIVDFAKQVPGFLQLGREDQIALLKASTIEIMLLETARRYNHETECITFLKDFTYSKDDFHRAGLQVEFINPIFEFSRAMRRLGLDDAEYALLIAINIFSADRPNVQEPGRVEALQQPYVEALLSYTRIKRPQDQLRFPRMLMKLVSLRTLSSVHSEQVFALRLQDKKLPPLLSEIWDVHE
Procedure, shortened: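 Gain-of-signal mRNA reporter endpoint, DMSO as negative control. Transiently transfected HepG2 cells carrying the NR-Gal4 chimera and GAL4-UAS reporter units were treated 24 h; transcripts quantified by RT-PCR and capillary electrophoresis fluorescence.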

[8] = ATG_M_06_TRANS: Attagene TRANS-FACTORIAL HepG2 Assay for M06 Transcription Factor (Internal Marker) (AID 2282983; active = hit-call score of the fitted dose curve at least 0.9, where 1 is the maximum); conditions: HepG2 Attagene TRANS M06 internal marker reporter
Procedure, shortened: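 HepG2 cells transiently transfected with GAL4-UAS multiple reporter units, dosed 24 h. Reporter RNA reverse-transcribed, PCR-amplified, 6-FAM-labeled, HpaI-digested and quantified by capillary electrophoresis; this internal-marker signal fitted upward relative to DMSO.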

[9] = ATG_M_32_TRANS: Attagene TRANS-FACTORIAL HepG2 Assay for M32 Transcription Factor (Internal Marker) (AID 2282984; active = hit-call score of the fitted dose curve at least 0.9, where 1 is the maximum); conditions: HepG2 Attagene TRANS M32 internal marker reporter
Procedure, shortened: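 Capillary electrophoresis of 6-FAM-labelled reporter fragments gives the signal; data fitted for gain over DMSO negative control. Source: HepG2 cells bearing transient multiple reporter transcription units, 24 h exposure.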

[10] = target: Transcriptional activator Myb (Homo sapiens) (UniProt P10242); test: ATG_Myb_CIS: Attagene CIS-FACTORIAL HepG2 Assay for human Myeloblastosis (Myb) Proto-Oncogene Transcription Factor (AID 2282986); conditions: HepG2 Attagene CIS-FACTORIAL Myb reporter transcription; actives raise or lower the signal
Sequence of Transcriptional activator Myb (Homo sapiens) (P10242 whole entry, looked up): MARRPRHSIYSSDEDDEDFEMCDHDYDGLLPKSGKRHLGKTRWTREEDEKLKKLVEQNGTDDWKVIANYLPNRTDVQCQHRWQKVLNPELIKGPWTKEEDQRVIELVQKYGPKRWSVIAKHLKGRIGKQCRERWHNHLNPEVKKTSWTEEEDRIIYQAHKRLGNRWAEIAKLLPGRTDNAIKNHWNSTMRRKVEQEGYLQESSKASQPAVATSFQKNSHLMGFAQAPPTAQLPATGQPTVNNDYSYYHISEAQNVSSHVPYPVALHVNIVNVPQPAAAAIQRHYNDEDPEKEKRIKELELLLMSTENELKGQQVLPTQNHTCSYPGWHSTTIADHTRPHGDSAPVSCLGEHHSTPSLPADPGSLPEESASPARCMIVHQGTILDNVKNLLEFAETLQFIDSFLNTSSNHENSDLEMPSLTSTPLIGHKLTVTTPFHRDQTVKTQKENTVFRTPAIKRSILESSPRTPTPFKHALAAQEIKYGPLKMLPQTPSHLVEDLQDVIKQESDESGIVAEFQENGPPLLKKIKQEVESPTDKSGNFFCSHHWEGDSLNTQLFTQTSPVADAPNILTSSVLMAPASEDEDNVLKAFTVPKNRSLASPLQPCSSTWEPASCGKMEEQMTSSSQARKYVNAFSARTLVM
Procedure, shortened: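 HepG2, transient MRTU transfection (cis-element promoters, endogenous TF activity), 24 h compound exposure. Readout: reporter mRNA via RT-PCR, 6-FAM labeling, HpaI digest, capillary electrophoresis. Gain/loss fit vs DMSO.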

[11] = target: Nuclear respiratory factor 1 (Homo sapiens) (UniProt Q16656); test: ATG_NRF1_CIS: Attagene CIS-FACTORIAL HepG2 Assay for human Nuclear Respiratory Factor 1 (NRF1) Orphan Gene (AID 2282987); conditions: HepG2 NRF1 cis-element reporter, Attagene multiplex; actives raise or lower the signal
Sequence of Nuclear respiratory factor 1 (Homo sapiens) (Q16656 whole entry, looked up): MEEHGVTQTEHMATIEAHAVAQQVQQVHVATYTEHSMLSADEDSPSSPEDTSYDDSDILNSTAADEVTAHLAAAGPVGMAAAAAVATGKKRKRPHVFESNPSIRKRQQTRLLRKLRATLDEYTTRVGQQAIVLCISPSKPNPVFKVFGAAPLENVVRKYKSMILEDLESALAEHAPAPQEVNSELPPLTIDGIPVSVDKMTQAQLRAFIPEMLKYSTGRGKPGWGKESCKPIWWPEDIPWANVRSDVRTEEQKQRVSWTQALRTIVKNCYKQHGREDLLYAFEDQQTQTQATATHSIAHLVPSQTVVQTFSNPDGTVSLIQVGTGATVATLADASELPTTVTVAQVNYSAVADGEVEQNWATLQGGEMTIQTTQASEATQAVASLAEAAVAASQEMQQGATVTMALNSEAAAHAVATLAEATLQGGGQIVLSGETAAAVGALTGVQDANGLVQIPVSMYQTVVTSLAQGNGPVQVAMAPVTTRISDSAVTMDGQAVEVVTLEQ
Procedure, shortened: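 Endogenous NRF1-driven reporter transcription measured in transiently transfected human HepG2 liver cells. Readout: reporter mRNA by RT-PCR and capillary electrophoresis with fluorescence detection, 24 h post-dosing. Gain or loss of signal fitted relative to DMSO baseline.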

[12] = target: Myc proto-oncogene protein (Homo sapiens) (UniProt P01106); test: ATG_Myc_CIS: Attagene CIS-FACTORIAL HepG2 Assay for human Myelocytomatosis (Myc) Proto-Oncogene Transcription Factor (AID 2282990); conditions: HepG2, Attagene cis-reporter transcription factor activity; actives raise or lower the signal
Sequence of Myc proto-oncogene protein (Homo sapiens) (P01106 whole entry, looked up): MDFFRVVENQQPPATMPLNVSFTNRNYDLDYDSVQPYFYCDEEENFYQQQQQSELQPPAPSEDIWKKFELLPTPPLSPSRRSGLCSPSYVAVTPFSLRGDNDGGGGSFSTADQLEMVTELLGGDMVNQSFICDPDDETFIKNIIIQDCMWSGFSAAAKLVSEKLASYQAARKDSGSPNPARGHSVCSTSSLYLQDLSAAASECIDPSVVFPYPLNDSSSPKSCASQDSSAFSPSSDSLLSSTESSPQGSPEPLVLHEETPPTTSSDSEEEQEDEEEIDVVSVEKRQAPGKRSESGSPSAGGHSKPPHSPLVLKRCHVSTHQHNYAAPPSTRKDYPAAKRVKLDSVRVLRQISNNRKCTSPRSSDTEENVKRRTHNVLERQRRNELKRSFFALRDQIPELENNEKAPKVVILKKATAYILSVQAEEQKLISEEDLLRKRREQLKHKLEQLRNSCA
Procedure, shortened: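 Transiently transfected HepG2 cells bearing cis-promoter reporter units for endogenous transcription factors; 24 h exposure. Reporter mRNA measured by RT-PCR, 6-FAM primer extension, HpaI cut and capillary electrophoresis; bidirectional fit relative to DMSO.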

[13] = ATG_NF_kB_CIS: Attagene CIS-FACTORIAL HepG2 Assay for human Nuclear Factor Kappa B (NF-kB) (AID 2282991); conditions: HepG2 Attagene cis-factorial NF-kB reporter mRNA; actives raise or lower the signal
Procedure, shortened: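 Read-out: reporter transcript levels quantified by RT-PCR plus capillary electrophoresis of 6-FAM-labelled, HpaI-cut fragments. Transfected HepG2 cells, 24 h compound exposure, endogenous NF-kB-driven cis element; gain or loss scored versus DMSO.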

[14] = ATG_NRF2_ARE_CIS: Attagene CIS-FACTORIAL HepG2 Assay for human Nuclear Factor Erythroid 2 Related Factor 2 (NFR2) response to Antioxidant Response Elements (ARE) (AID 2282992); conditions: HepG2 Attagene ARE/NRF2 reporter, transcription factor activity; actives raise or lower the signal
Procedure, shortened: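 Cis-factorial assay: transfected HepG2 reporter library, 24 h dosing, mRNA readout via RT-PCR/CE; DMSO-referenced bidirectional analysis.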

[15] = target: Androgen receptor (Homo sapiens) (UniProt P10275); test: ATG_AR_TRANS: Attagene TRANS-FACTORIAL HepG2 Assay for human Androgen Receptor (AR) (AID 2282973; active = hit-call score of the fitted dose curve at least 0.9, where 1 is the maximum); conditions: HepG2 Attagene TRANS-FACTORIAL AR reporter transcription
Procedure, shortened: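 HepG2 cells transiently transfected with AR-Gal4 chimera and GAL4-UAS reporter units; chemical exposure 24 h. Reporter mRNA quantified by RT-PCR with fluorescent labelling and capillary electrophoresis; gain-of-signal fitted against DMSO.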

[16] = target: Estrogen-related receptor gamma (Homo sapiens) (UniProt P62508); test: ATG_ERRg_TRANS: Attagene TRANS-FACTORIAL HepG2 Assay for human Estrogen-Related Receptor gamma (ERRg) (AID 2282977; active = hit-call score of the fitted dose curve at least 0.9, where 1 is the maximum;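 also: hits increase reporter signal over DMSO so potencies reflect activators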); conditions: HepG2 Attagene TRANS reporter, ERRg transactivation
Sequence of Estrogen-related receptor gamma (Homo sapiens) (P62508 whole entry, looked up, the tested form may be a part): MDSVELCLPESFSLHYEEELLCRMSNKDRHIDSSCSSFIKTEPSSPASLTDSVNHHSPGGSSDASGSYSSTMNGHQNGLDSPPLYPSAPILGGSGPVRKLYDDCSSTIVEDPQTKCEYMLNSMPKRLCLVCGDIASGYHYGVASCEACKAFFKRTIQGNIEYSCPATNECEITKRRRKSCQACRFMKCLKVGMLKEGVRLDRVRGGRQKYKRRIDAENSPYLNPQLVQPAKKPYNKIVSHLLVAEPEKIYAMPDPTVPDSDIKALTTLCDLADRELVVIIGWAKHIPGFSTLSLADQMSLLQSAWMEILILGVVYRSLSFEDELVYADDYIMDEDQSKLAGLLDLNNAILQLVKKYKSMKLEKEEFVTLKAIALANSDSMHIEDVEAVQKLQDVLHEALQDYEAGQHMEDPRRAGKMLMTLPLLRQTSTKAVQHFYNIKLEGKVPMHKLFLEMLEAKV
Procedure, shortened: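 HepG2 cells transiently transfected with multiplexed GAL4-UAS reporter units and chimeric NR-Gal4 constructs were exposed to test chemicals for 24 h. Reporter mRNA was measured by RT-PCR, 6-FAM primer extension, HpaI digestion and capillary electrophoresis; gain-of-signal versus DMSO.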

[17] = ATG_NFI_CIS: Attagene CIS-FACTORIAL HepG2 Assay for human Nuclear Factor I (NFI) (AID 2282989); conditions: HepG2 cis-regulatory reporter, NFI response element transcription; actives raise or lower the signal
Procedure, shortened: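 Endogenous TF activity in HepG2 cells transiently transfected with cis-element-driven multiplexed reporter units, read 24 h after dosing. Reporter mRNA quantified by RT-PCR, 6-FAM labelling, HpaI digestion and capillary electrophoresis; bidirectional fit versus DMSO.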

[18] = target: Bile acid receptor (Homo sapiens) (UniProt Q96RI1); test: ATG_FXR_TRANS: Attagene TRANS-FACTORIAL HepG2 Assay for Farnesoid X Receptor (FXR) (AID 2282979; active = hit-call score of the fitted dose curve at least 0.9, where 1 is the maximum;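 also: hits raise reporter mRNA above DMSO so AC50 marks FXR activation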); conditions: HepG2 Attagene TRANS FXR-GAL4 reporter transcription
Sequence of Bile acid receptor (Homo sapiens) (Q96RI1 whole entry, looked up, the tested form may be a part): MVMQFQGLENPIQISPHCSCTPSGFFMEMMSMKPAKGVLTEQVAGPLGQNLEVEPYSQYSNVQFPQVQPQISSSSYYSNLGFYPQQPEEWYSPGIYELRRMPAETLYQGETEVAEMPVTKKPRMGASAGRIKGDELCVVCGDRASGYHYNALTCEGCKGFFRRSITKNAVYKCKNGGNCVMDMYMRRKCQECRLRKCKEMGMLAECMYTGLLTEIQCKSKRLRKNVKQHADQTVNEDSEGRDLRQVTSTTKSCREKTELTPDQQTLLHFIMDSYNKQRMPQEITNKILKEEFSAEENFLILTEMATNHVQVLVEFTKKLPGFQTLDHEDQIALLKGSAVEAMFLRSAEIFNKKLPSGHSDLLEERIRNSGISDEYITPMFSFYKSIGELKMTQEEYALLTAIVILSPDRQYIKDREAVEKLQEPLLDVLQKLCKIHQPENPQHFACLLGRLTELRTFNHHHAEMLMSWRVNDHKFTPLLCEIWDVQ
Procedure, shortened: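 HepG2 cells were transiently transfected with GAL4-UAS reporters driven by chimeric NR-Gal4 proteins and dosed for 24 h. Reporter mRNA was quantified by RT-PCR, fluorescent labelling, HpaI digestion and capillary electrophoresis, with gain of signal scored versus DMSO.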

[19] = target: Hepatocyte nuclear factor 4-alpha (Homo sapiens) (UniProt P41235); test: ATG_HNF4a_TRANS: Attagene TRANS-FACTORIAL HepG2 Assay for human Hepatocyte Nuclear Factor 4 alpha (HNF4a) (AID 2282982; active = hit-call score of the fitted dose curve at least 0.9, where 1 is the maximum); conditions: HepG2 HNF4a transactivation reporter, mRNA readout
Procedure, shortened: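 Gain-of-signal mRNA induction, relative to DMSO vehicle, was read after 24 h compound treatment of HepG2 cells bearing transfected GAL4-UAS reporters. Detection used RT-PCR, 6-FAM primer extension and capillary electrophoresis.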

[20] = target: Nuclear receptor subfamily 4 group A member 2 (Homo sapiens) (UniProt P43354); test: ATG_NURR1_TRANS: Attagene TRANS-FACTORIAL HepG2 Assay for human Nuclear Receptor Related Protein 1 (NURR1) (AID 2282985; active = hit-call score of the fitted dose curve at least 0.9, where 1 is the maximum); conditions: HepG2 Attagene TRANS reporter, mRNA readout
Sequence of Nuclear receptor subfamily 4 group A member 2 (Homo sapiens) (P43354 whole entry, looked up): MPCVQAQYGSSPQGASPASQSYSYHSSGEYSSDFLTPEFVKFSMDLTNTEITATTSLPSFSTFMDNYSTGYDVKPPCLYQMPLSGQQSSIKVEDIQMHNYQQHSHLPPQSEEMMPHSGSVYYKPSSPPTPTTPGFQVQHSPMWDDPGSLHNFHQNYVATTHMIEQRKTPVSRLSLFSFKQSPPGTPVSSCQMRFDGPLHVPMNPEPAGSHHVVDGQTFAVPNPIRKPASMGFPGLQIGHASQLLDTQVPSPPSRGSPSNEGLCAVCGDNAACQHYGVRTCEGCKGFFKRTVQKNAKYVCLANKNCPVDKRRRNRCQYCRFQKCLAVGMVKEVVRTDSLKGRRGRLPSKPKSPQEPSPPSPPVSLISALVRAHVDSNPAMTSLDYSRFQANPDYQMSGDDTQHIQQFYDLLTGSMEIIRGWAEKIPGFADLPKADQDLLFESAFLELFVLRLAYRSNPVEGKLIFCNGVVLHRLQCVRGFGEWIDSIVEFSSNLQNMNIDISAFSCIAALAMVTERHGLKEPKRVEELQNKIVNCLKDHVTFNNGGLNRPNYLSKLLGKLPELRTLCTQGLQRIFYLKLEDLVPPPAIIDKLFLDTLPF
Procedure, shortened: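 HepG2 / transient MRTU transfection / 24 h compound exposure / RT-PCR + CE fluorescence of reporter mRNA / gain-of-signal vs DMSO.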

Measured: AC50

CC(O)(CS(=O)(=O)c1ccc(F)cc1)C(=O)Nc1ccc(C#N)c(C(F)(F)F)c1 (stereo not given)
active: [14] 94.5 µM
not listed: [15] | [16] | [17] | [18] | [19] | [20]
inactive: all other assays above

CC(F)(F)CC(F)(F)F
inactive: [15]

COc1ccc([N+](=O)[O-])cc1O
inactive: [15]

ClCc1ccccc1Cl
active: [2] 100 µM | [14] 12.4 µM
inactive: [3] | [16] | [10] | [11] | [17] | [12]

Oc1cc(Cl)c(Cl)cc1Cl
active: [2] 59 µM | [17] 66.4 µM | [12] 152 µM
inactive: [3] | [4] | [8] | [9] | [10] | [11] | [14]

CCCCOC(C)=O
active: [10] 100 µM
inactive: [2] | [3] | [4] | [18] | [6] | [7] | [19] | [8] | [9] | [10] | [11] | [17] | [12] | [13]

CCOP(=S)(OCC)OP(=S)(OCC)OCC
not listed: [1] | [6] | [8] | [13] | [15] | [16] | [17] | [18]
inactive: all other assays above

Nc1nc(=S)[nH][nH]1
inactive: [2] | [3] | [4] | [5] | [6] | [20] | [10] | [11] | [12] | [13]

CCCCCCCCCCCCCCC(Br)C(=O)O (stereo not given)
active: [2] 152 µM | [20] 26.4 µM | [10] 163 µM | [11] 168 µM | [13] 50.4 µM | [14] 30.1 µM
inactive: [3] | [4] | [5] | [9] | [12]

Cc1c([N+](=O)[O-])c(C)c([N+](=O)[O-])c(C(C)(C)C)c1[N+](=O)[O-]
inactive: [3] | [16] | [8] | [10] | [11] | [17] | [12]
active: [2] 100 µM | [20] 11.3 µM

O=S(=O)(Oc1ccc(Cl)cc1)c1ccc(Cl)cc1
inactive: [2] | [3] | [16] | [5] | [8] | [11] | [17] | [12]
active: [14] 23.1 µM

CCCSP(=S)(OCC)Oc1ccc(SC)cc1 (stereo not given)
inactive: [2] | [3] | [16] | [18] | [20] | [10] | [11] | [12] | [14]

COC(=O)Nc1cccc(OC(=O)Nc2cccc(C)c2)c1
inactive: [2] | [3] | [16] | [18] | [6] | [8] | [10] | [11] | [17] | [12] | [14]
